Measured values from PubChem BioAssay (EPA / NIEHS).
Where “and” joins values, the source holds several entries; their conditions need not be identical. Equal values may be shown once. Calls of active or inactive are those of the source. The calls were made as follows: active = hit-call score of the fitted dose curve at least 0.9, where 1 is the maximum; inactive = score below 0.9.

Assay: ATG_AP_2_CIS: Attagene CIS-FACTORIAL HepG2 Assay for human Activator Protein 2 (AP-2) (AID 2282932)
Settings: HepG2 AP-2 cis-reporter, Attagene transcription factor profiling; AC50: actives raise or lower the signal unless noted; outcome: actives raise or lower the signal unless noted
Method: ATG_CIS is a cell-based, multiplexed-readout assay that uses HepG2, a human liver cell line, with measurements taken at 24 hours after chemical dosing in a 24-well plate.ATG_AP_2_CIS is one of 52 assay component(s) measured or calculated from the ATG_CIS assay. It is designed to make measurements of mRNA induction, a form of inducible reporter, as detected with fluorescence intensity signals by Reverse transcription polymerase chain reaction (RT-PCR) and Capillary electrophoresis technology.Data from the assay component ATG_AP_2_CIS was analyzed into 1 assay endpoint. This assay endpoint, ATG_AP_2_CIS, was analyzed with bidirectional fitting relative to DMSO as the negative control and baseline of activity. Using a type of inducible reporter, measures of mRNA for gain or loss-of-signal activity can be used to understand the reporter gene at the transcription factor-level as they relate to the gene TFAP2A and TFAP2B and TFAP2D. Furthermore, this assay endpoint can be referred to as a primary readout, because this assay has produced multiple assay endpoints where this one serves a reporter gene function. To generalize the intended target to other relatable targets, this assay endpoint is annotated to the dna binding intended target family, where the subfamily is basic helix-turn-helix leucine zipper.
Human liver HepG2 cells are transiently transfected with multiple reporter transcription units (MRTUs) in 6-well plates using FuGene 6 reagent (Roche; 3 ml FuGene/1 mg DNA). The MRTU constructs are regulated by a cis-regulating element (promoter). […] A major difference between the CIS and TRANS system is that in CIS activities of endogenous TFs are measured, whereas the TRANS assay evaluates changes in activities of exogenous, chimeric NR-Gal4 proteins. […] At the end of 24 hour incubation, total RNA was isolated using TriZol reagent (Invitrogen). The isolated RNA is then reverse-transcribed using oligo(dT) primer and Mo-MLV reverse transcriptase (Invitrogen) with DNAse I (Ambion) treatment for 30 min. The one-tenth of the produced cDNA was amplified by PCR using Taq DNA polymerase (Invitrogen) and two reporter sequence-specific primers. The PCR products were fluorescently labeled by primer extension with 6-arboxyfluorescein (6-FAM) 5'-labeled reporter sequence-specific primer (2 min at 95 C, 20 s at 68 C and 10 min at 72 C) and these products were digested with 5U of HpaI (New England Biolabs) for 2h at 37 C. The fragments were purified using Qiaquick PCR columns (Qiagen), analyzed on an ABI 3130xL genetic analyzer (Applied Biosystems) with peak positions identified by using a set of X-rhodamine (ROX)-labeled MapMarker1000 molecular weight standards (BioVentures). The raw capillary electrophoresis data was processed using Attagraph software (Attagene).

SMILES | outcome | AC50
O=C(O)CCC(F)(F)C(F)(F)C(F)(F)C(F)(F)C(F)(F)C(F)(F)F | inactive | 
Cc1ccccc1OCC(=O)O | inactive | 
COCN(COC)c1nc(N(COC)COC)nc(N(COC)COC)n1 | inactive | 
Cc1ccc(C(=O)c2ccccc2)cc1 | inactive | 
O=C(Nc1ccc(Cl)c(Cl)c1)c1cc(Cl)cc(Cl)c1O |  | 2.07 µM (active)
Cc1cc(Cc2cc(C)cc(C(C)(C)C)c2O)c(O)c(C(C)(C)C)c1 | inactive | 
C=CC(=O)OCC(CO)(COCC(COC(=O)C=C)(COC(=O)C=C)COC(=O)C=C)COC(=O)C=C | inactive | 
CCOCCOCC | inactive | 
O=C(c1cc(O)c(O)c(O)c1)c1ccc(O)c(O)c1O | inactive | 
Clc1ccc(Nc2nnc(Cc3ccncc3)c3ccccc23)cc1 | inactive | 
c1ccc2c(c1)CCC2 | inactive | 
O=C1c2ccccc2C(=O)c2c(O)c(O)cc(O)c21 | inactive | 
C=CC(=C)CC/C=C(\C)CCC=C(C)C | inactive | 
FC(F)(F)C1(F)C(F)(F)C(F)(F)C(F)(F)C(F)(C(F)(F)F)C1(F)F (stereo not given) | inactive | 
Nc1ccn([C@@H]2O[C@H](CO)[C@@H](O)C2O)c(=O)n1 (stereo not given in full) | inactive | 
CCCCC(CC)C(=O)O (stereo not given) | inactive | 
CCOC(C)=O | inactive | 
CCCCCCCCCCCCOC(=O)c1cc(O)c(O)c(O)c1 | inactive | 
CCc1cccc(CC)c1N(COC)C(=O)CS(=O)(=O)O | inactive | 
CCO[Si](CCC1CCC2OC2C1)(OCC)OCC (stereo not given) | inactive | 

SMILES | outcome | AC50
CCC(C)c1nccnc1OC (stereo not given) | inactive | 
O=C(O)C(F)(F)OC(F)(F)C(F)(F)OC(F)(F)C(F)(F)OC(F)(F)C(F)(F)C(F)(F)C(F)(F)F |  | 93.6 µM (active) and 28.1 µM (active)
CCCCCc1ccc(O)cc1 | inactive | 
CC(O)COc1ccccc1 (stereo not given) | inactive | 
Oc1c(Cl)cc(Cl)cc1Sc1cc(Cl)cc(Cl)c1O | inactive | 
CCOC(=O)CN[C@@H](C(=O)N1CC[C@H]1C(=O)NCc1ccc(/C(N)=N/O)cc1)C1CCCCC1 | inactive | 
O=C1c2ccc(O)c(O)c2C(=O)c2c(O)ccc(O)c21 | inactive | 
O=P(O)(O)CCC(F)(F)C(F)(F)C(F)(F)C(F)(F)C(F)(F)C(F)(F)C(F)(F)C(F)(F)F | inactive | 
CC(C)(C)C1CCCCC1O (stereo not given) | inactive | 
CN(Cc1cnc2nc(N)nc(N)c2n1)c1ccc(C(=O)N[C@@H](CCC(=O)O)C(=O)O)cc1 | inactive | 
NNC(=O)CCCCC(=O)NN | inactive | 
O=c1cc(-c2ccccc2)oc2ccc3ccccc3c12 | inactive | 
C[C@]12CC[C@@H]3c4ccc(O)cc4CC[C@H]3[C@@H]1CC[C@@H]2OC(=O)CCC1CCCC1 | inactive | 
CCO[Si](C)(C)OCC | inactive | 
CCN(CC)CC | inactive | 
CC(C)(c1ccc(Oc2ccc(N)cc2)cc1)c1ccc(Oc2ccc(N)cc2)cc1 | inactive | 
COc1cccc(O)c1 | inactive | 
CC1=CC(=O)c2ccccc2C1=O | inactive | 
Brc1cc(Br)c(Oc2c(Br)cc(Br)c(Br)c2Br)cc1Br | inactive | 
CC(=O)Nc1ccc(O)cc1 | inactive | 
